Results taken from PubChem BioAssay (NCATS).
Several values for one entry are separate records, joined by “and”; a condition that tells them apart may be missing. Equal entries are not always repeated. Records with an inconclusive call do not appear. Entries that show only a call come without a potency. Activity calls are given as the source filed them. The call rests on the fitted dose curve; in most records, active means well fitted curve in the direction sought with a large enough effect; inconclusive means small, poorly fitted or top-dose-only effect, or another doubt; inactive means no such curve, though single readings can be large; an effect the other way counts as inactive or inconclusive.

Tests used:
ICS = experiment: qHTS profiling for inhibitors of Plasmodium falciparum proliferation (AID 504749); conditions: P. falciparum in erythrocytes, SYBR Green DNA, 72 h; series mostly up to 28.7 µM
How it was run: (§1)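 In a 72 h erythrocytic culture (37 C, humidified, 5% CO2) at 2.5% hematocrit and 0.3% starting parasitemia, compounds were tested; SYBR Green I in detergent lysis buffer stained parasite DNA overnight.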

W2 = experiment: as above; conditions: P. falciparum in erythrocytes, SYBR Green DNA, 72 h; series mostly up to 12.8 µM
How it was run: as §1

[1] = molecular target: Cytochrome P450 2C19 (Homo sapiens) (UniProt P33261); experiment: qHTS Assay for Inhibitors and Substrates of Cytochrome P450 2C19 (AID 899); further: potency means the concentration at half of the fitted maximal effect
How it was run: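 Reactions contain 5nM enzyme, 10uM Luciferin-H EGE (KM) and 50mM KPO4; compound preincubates 10 min at 37C, NADPH regeneration starts turnover for 60 min. Luminescence after detection reagent gives activity.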
Further: nearly all actives have a fitted effect of over 60% in size.

Chain of Cytochrome P450 2C19 (Homo sapiens) (P33261 whole entry, looked up): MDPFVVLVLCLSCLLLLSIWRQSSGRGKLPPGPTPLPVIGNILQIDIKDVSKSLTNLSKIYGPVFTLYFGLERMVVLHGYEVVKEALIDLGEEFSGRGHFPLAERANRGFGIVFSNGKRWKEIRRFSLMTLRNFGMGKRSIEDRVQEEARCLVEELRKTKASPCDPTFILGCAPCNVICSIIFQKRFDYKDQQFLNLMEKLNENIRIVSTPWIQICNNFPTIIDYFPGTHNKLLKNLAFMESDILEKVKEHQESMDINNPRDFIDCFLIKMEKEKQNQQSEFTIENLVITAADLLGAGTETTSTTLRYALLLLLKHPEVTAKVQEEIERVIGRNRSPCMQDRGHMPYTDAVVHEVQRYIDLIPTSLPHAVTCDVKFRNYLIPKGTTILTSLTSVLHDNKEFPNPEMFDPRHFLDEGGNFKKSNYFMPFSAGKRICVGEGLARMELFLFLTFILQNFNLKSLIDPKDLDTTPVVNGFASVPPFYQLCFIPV

| SMILES | Potency (ICS) | Potency (W2) | Potency [1] |
| --- | --- | --- | --- |
| CC(=O)OCC(=O)[C@@H]1CC[C@H]2[C@H]3CC[C@H]4C[C@@H](O)CC[C@]4(C)[C@@H]3C(=O)C[C@@]12C | inactive | inactive |  |
| C#CCN(C)[C@@H](C)Cc1ccccc1 | inactive | inactive |  |
| CCN1C[C@]2(C)CC[C@H](OC)[C@@]34[C@@H]2[C@H](OC(C)=O)[C@]2(OCO[C@@]25C[C@@H](OC)[C@@H]2C[C@@]3(O)[C@H]5[C@@H]2OC)[C@H]14 |  |  | inactive |
| COc1ccc(C[C@H]2c3cc(OC)c(OC)cc3CCN2C)cc1OC |  |  | inactive |
| CN1CC[C@]2(C)c3cc(O)ccc3N(C)[C@@H]12 |  |  | 12.6 µM (active) |
| CN(C)C(=O)Oc1cc(OC(=O)N(C)C)cc([C@@H](O)CNC(C)(C)C)c1 | inactive | inactive | inactive |
| C[N+]1([O-])[C@@H]2CC[C@H]1CC(OC(=O)[C@@H](CO)c1ccccc1)C2 (stereo not given in full) | inactive | inactive |  |
| CO[C@@H](C)[C@](O)(C(=O)OCC1=CCN2CC[C@@H](O)[C@H]12)C(C)C |  |  | inactive |
| COc1cc2c(cc1OC)[C@H](C)NCC2 |  |  | inactive |
| CN1CCc2cc3c(cc2[C@@H]1[C@@H]1OC(=O)c2c1ccc1c2OCO1)OCO3 |  |  | 398 nM (active) and 50.1 nM (active) |
